{
  "source": "PubChem BioAssay (NCI)",
  "note": "“And” between values parts separate entries of the source, which are not always exact repeats. Equal entries are not always repeated. This is part of a sample that, as a whole, favours compounds with a hit. Of some 79,000 tested, about 15% had one in any assay. The source made the active and inactive calls. Rule as the data show it: active = growth inhibition above about 70%; inactive = the rest.",
  "data": [
    {"assay": "NCI Yeast Anticancer Drug Screen. Data for the rad50 strain (AID 155);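 also: 0% = growth of vehicle-only cultures of the same strain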", "conditions": "S. cerevisiae rad50 strain growth inhibition; at 50.0 µM; hits give high values", "procedure,_shortened": "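A DNA repair-deficient yeast mutant serves as the test organism; compound-induced growth inhibition is calculated against vehicle-treated cells.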", "values": [
      {"compound": "CC(COC(=O)NCc1ccccc1)OC(N)=O", "note": "(stereo not given)", "growth inhibition": "-1.05% (inactive)"},
      {"compound": "CC(C)(C)C1=C(Br)C(F)(C(C)(C)C)OP1(=O)c1ccccc1", "note": "(stereo not given)", "growth inhibition": "88.7% (active)"},
      {"compound": "O=P(Nc1ccc(Cl)cc1)(Oc1ccccc1)N(CCCl)CCCl", "note": "(stereo not given)", "growth inhibition": "3.75% (inactive)"},
      {"compound": "COc1ccc2c(c1OC)CC(N)C2O", "note": "(stereo not given)", "growth inhibition": "9% (inactive)"},
      {"compound": "CN1CCc2ccc(O)cc2C1", "growth inhibition": "16.3% (inactive)"},
      {"compound": "O=C(Cc1ccccc1)OC1CCCC1", "growth inhibition": "14.6% (inactive)"},
      {"compound": "O=C1NC2(CCCCC2)C(=O)N1CCCCCN(CCCl)CCCl", "growth inhibition": "22.8% (inactive)"},
      {"compound": "Nc1cc(S(=O)(=O)F)ccc1Cl", "growth inhibition": "26.3% (inactive)"},
      {"compound": "CCC(CO)N=Cc1ccccc1O.CCC(CO)N=Cc1ccccc1O.[Ni]", "note": "(stereo not given)", "growth inhibition": "40% (inactive)"},
      {"compound": "CS(=O)(=O)OC1C2CC(C1OS(C)(=O)=O)C(c1ccccc1)C2C(=O)O", "note": "(stereo not given)", "growth inhibition": "25% (inactive)"},
      {"compound": "CC(C)(C)C1=C(Br)C(OC(=O)C(F)(F)F)(C(C)(C)C)OP1(=O)c1ccccc1", "note": "(stereo not given)", "growth inhibition": "1.55% (inactive)"},
      {"compound": "O=C(Cl)c1cc([N+](=O)[O-])cc([N+](=O)[O-])c1", "growth inhibition": "48.1% (inactive)"},
      {"compound": "COc1ccc(CCN(C)Cc2cccc(OC)c2OC)cc1OC", "growth inhibition": "-17.1% (inactive)"},
      {"compound": "O=C1C2CCN(CC2)C1Cc1ccccc1", "note": "(stereo not given)", "growth inhibition": "-10.2% (inactive) and -4.55% (inactive)"},
      {"compound": "C#CC1(O)CCC(C(C)(C)C)CC1", "note": "(stereo not given)", "growth inhibition": "10.2% (inactive) and -5.45% (inactive) and 20.4% (inactive)"},
      {"compound": "CC(C)OC(=S)S.[Cu+2]", "growth inhibition": "-7% (inactive)"},
      {"compound": "NC(N)=NCCCCCCCCCCN=C(N)N", "growth inhibition": "0.45% (inactive)"},
      {"compound": "OC(c1ccccc1)C(NC1CCCCC1)c1ccccc1", "note": "(stereo not given)", "growth inhibition": "-4.5% (inactive)"},
      {"compound": "C1CC[N-]CC1.CC(=N\\O)/C(C)=N/O.CC(=N\\O)/C(C)=N/O.C[C-]=O.[Co+2]", "growth inhibition": "-3.6% (inactive)"},
      {"compound": "O=[As](O)(O)c1cc(N=Nc2ccc(-c3ccc(N=Nc4cc([As](=O)(O)O)c(O)cc4O)cc3)cc2)c(O)cc1O", "growth inhibition": "0.1% (inactive)"},
      {"compound": "O=C(CF)NCCCl", "growth inhibition": "-3.45% (inactive)"},
      {"compound": "O=CC=O", "growth inhibition": "33.1% (inactive)"},
      {"compound": "Nc1ccc([N+](=O)[O-])cc1Cl", "growth inhibition": "11.8% (inactive)"},
      {"compound": "CN1CCN(C(=O)Cc2c[nH]c3ccccc23)CC1", "growth inhibition": "-1.25% (inactive)"},
      {"compound": "CS(=O)(=O)CS(=O)(=O)OCCF", "growth inhibition": "5% (inactive)"}
    ]}
  ]
}
